# Laboratory results from PubChem BioAssay AID743279 (National Center for Advancing Translational Sciences (NCATS), 2014).
# Where “and” joins values, the source holds several entries; their conditions need not be identical. Equal entries are not always repeated. Out of some 360,000 compounds screened, about 17,000 (4.7%) were called active. Inconclusive results (about 5%) are left out. The entries come from a sample that favours actives as a whole. A number with no mark means an inactive call. Cut-off read from the data, not from the text of the source: active = activity change below about -50%; inconclusive = mostly about -30% to -49%; inactive = weaker than that.
# Experiment: qHTS for Inhibitors of Inflammasome Signaling: IL-1-beta AlphaLISA Primary Screen
# Details: THP-1 LPS/ATP IL-1B secretion, 16 h; at 57.5 µM, stronger effect = lower value
# How it was run: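 Secreted IL-1B measured by AlphaLISA bead assay after 16 h compound exposure of THP-1 cells; compounds (final up to 57.5 uM) added 1 h before LPS (250 ng/mL) and ATP (1.25 mM) stimulation; lower signal means less secretion.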
# % is set by controls: 0 for no effect and ±100 for the full control effect.
row,SMILES,activity change
1,CCN(CC)c1ccc(NC(=O)c2ccc(=O)[nH]c2)cc1S(=O)(=O)Nc1ccc(OC)cc1,-3.18%
2,COC(=O)c1cc2c(N)c(C(=O)c3ccc(Cl)cc3)sc2nc1C(OC)OC,-7.51%
3,Cc1ccc(S(=O)(=O)N2CCOCC2)cc1NC(=O)COC(=O)c1cnccn1,2.75%
4,Cc1cc(C)c(-c2c(O)c3ccccc3n(C)c2=O)c(C)c1,13%
5,Cc1ccc(NC(=O)[C@H](Cc2ccccc2)NC(=O)CC[C@H]2O[C@@H](n3ccc(=O)[nH]c3=O)[C@H](O)[C@@H]2O)cc1C,6.2%
6,COc1cc(CC(=O)NCc2cccs2)cc(OC)c1OC,0%
7,O=C(Nc1ccc(Cl)cc1)C1Cc2c(-c3ccc4c(c3)OCO4)ccnc2O1 (centres undefined),-19.5%
8,COc1ccccc1NC(=S)NC(=O)C(C)C,3.02%
9,COc1cccc(C(O)c2ncc(-c3ccc4ccccc4c3)[nH]2)c1 (centres undefined),18.2%
10,COc1cc(OC)c(C(=O)NNC(=O)c2ccc(NS(=O)(=O)c3cccs3)cc2)cc1OC,-0.853%
11,CCN(CC)CCCN1C(=O)C(=O)/C(=C(/O)c2c(C)nc3ccccn23)C1c1ccc(C)o1 (centres undefined),-3.42%
12,CSc1ccccc1NC(=O)c1ccc2c(c1)CCN2S(C)(=O)=O,-9.72%
13,CCc1nc(N2CCN(C(C)=O)CC2)c2c3c(sc2n1)CCCC3,-1.89%
14,O=C(N[C@@H](Cc1ccccc1)C(=O)OCc1ccccc1)c1nc[nH]c1C(=O)NC1CCNCC1,-10%
15,COc1ccc(/C=C/C(=O)c2ccc(NS(=O)(=O)c3ccc(C)cc3)cc2)cc1O,-103% (active)
16,O=C1C=C(c2ccc(Cl)cc2)C(=O)N1Nc1ccccc1,-76.1% (active)
17,CCOc1ccc(OCc2ccc(C(=O)Nc3cccc(C)n3)o2)cc1,-69% (active)
18,COc1ccc(OC)c(C(O)c2ncc(-c3cccc(C(F)(F)F)c3)[nH]2)c1 (centres undefined),0%
19,CC(=O)Nc1cccc(-c2cc(NC=O)c3ncc(-c4ccc(F)c(Cl)c4)n3c2)c1,18.8%
20,CC1(C)O[C@@H]2CC3C4C[C@H](F)C5=CC(=O)C=CC5(C)C4C(O)CC3(C)[C@]2(C(=O)CO)O1 (some centres undefined),-54.9% (active)

row,SMILES,activity change
1,COc1ccc(C(=O)NCc2ccc(Cl)cc2)cc1S(=O)(=O)N1CCCC1,-19.3%
2,COc1ccc(-c2ccc(C(=O)NC(C)C)c3occc23)c(C)c1,-6.78%
3,CCCCCCCCN1C(=O)[C@H](CC(=O)NCc2cccc3ccccc23)C[C@@]2(C(=O)OC)CCCCC=C12,-30%
4,O=C(COc1ccc(Br)cc1F)NC1CCN(Cc2ccccc2)CC1,-25.9%
5,O=C(NCc1cccnc1)c1cc(S(=O)(=O)N2CCOCC2)c(Cl)cc1Cl,16.2%
6,NC(=O)c1ccc(N2CCCC2)nc1,5.48%
7,COc1ccc(OC)c(CN2C(=O)CCC2(C)c2nnnn2Cc2ccccc2)c1 (centres undefined),0%
8,Nc1cccc2c1C(=O)N(Cc1nnc(-c3ccccc3Br)o1)C2=O,-5.13%
9,C/C(=N/Nc1nc(-c2ccccc2)c(CC(=O)O)s1)c1ccccc1,-6.09%
10,O=C1NC(O)CCN1C1CC(O)C(CO)O1 (centres undefined),0%
11,Cc1ccccc1C1=N/C(=C/c2cccnc2)C(=O)O1,38.6%
12,Cc1cc2c(C)nc(N/N=C/c3ccccc3)nc2o1,-78.8% (active)
13,Cc1ccc(C)c(NC(=S)NNC(=S)Nc2ccc(C(C)C)cc2)c1,-52.5% (active)
14,CC(CO)N1CCS(=O)(=O)CC1 (centres undefined),19.8%
15,COc1ccc(CCOC2OC(CO)C(OC(=O)/C=C/c3ccc(O)c(OC)c3)C(O[C@H]3O[C@@H](C)[C@H](O)[C@@H](O)[C@H]3O)C2O)cc1O (some centres undefined),12.4%
16,Cc1ccc(Cc2nnc(SCC(=O)Nc3ccccc3C)[nH]c2=O)cc1,19.7%
17,CCCC(C(=O)OCCN(CC)CC)(c1ccccc1)c1ccccc1,-14.1%
18,COc1ccc([C@H]2C[C@@H](n3cc(COC(=O)c4ccccc4)nn3)[C@H](O)CN2C(=O)c2cccs2)cc1,3.71%
19,COc1ccc(C(=O)CCC(=O)Nc2ccc(Cl)cc2)cc1,4.81%
20,CN(C(=O)c1cccc(NC(=O)Cc2cccc(NC(=O)C3CCCN(C(=O)C4CC4)C3)c2)c1)C1CCC1 (centres undefined),0%

row,SMILES,activity change
1,O=C(C1=C[C@H](c2coc3ccccc3c2=O)C[C@H](OCc2ccc(CO)cc2)O1)N1CCOCC1,-3.08%
2,COc1cccc(C(=O)Nc2ccc3nc4n(c(=O)c3c2)CCCCC4)c1,5.21%
3,CCOC(=O)c1cc(C)nc(S(C)(=O)=O)c1C#N,-106% (active)
4,Fc1ccc(-c2ccc(NCCN3CCOCC3)nn2)cc1,-8.39%
5,COc1cc(/C=C/C(=O)OCC(=O)c2ccccc2)cc(OC)c1OC,18.6%
6,CCN(C[C@H]1N[C@@](Cc2ccccc2)(C(=O)OC)[C@H]2C(=O)N(Cc3ccccc3)C(=O)[C@@H]12)C(=O)c1ccc(C)cc1,-54.1% (active)
7,CC(C)n1ncc2c(C(=O)N3CCN(Cc4cccs4)CC3)cc(C3CC3)nc21,-6.72%
8,CCOC(=O)C1(C)CCCN(C(=O)c2ccc(N(C)C)cc2)C1 (centres undefined),9.68%
9,CCOC(=O)C1C(=O)NC(N2CCN(c3ccccc3)CC2)=NC1c1ccco1 (centres undefined),-8.04%
10,C=CCSc1nnc(NC(=O)c2ccc(NC(C)=O)cc2)s1,1.35%
11,CN(Cc1ccccc1)C(=O)c1ccc(COc2ccccc2)cc1,-71.5% (active)
12,C[C@]12C=CC(=O)C=C1CC[C@@H]1[C@@H]2C(=O)C[C@@]2(C)[C@H]1CC[C@]2(O)C(=O)CO,-14.3% and -7.83%
13,OC(CNCCc1ccc(Cl)cc1Cl)COc1ccccc1 (centres undefined),-91.8% (active)
14,C/C(=N\NC(=O)c1ccccc1F)c1ccccn1,-100% (active)
15,CC(=O)N1CCc2c(sc(NC(=O)CCS(=O)(=O)c3ccccc3)c2C#N)C1,inactive
16,O=[N+]([O-])c1ccccc1S(=O)(=O)Nc1cccc2cccnc12,-99.8% (active)
17,CCN1CN(Cc2ccccc2)CNC1=S,0.299%
18,O=C(Nc1ccccc1F)c1ccccc1-c1ccc(C(F)(F)F)cc1,9.12%
19,CC1=C/C(=N\OS(=O)(=O)c2ccccc2)C=CC1=O,-100% (active)
